In PubChem BioAssay:
Results filed as inconclusive are left out. Active and inactive are the calls of the source. Unless noted, no cut-off is given here; in the data, nearly all actives have AC50 up to about 26 µM.

Columns and labels:
[1] = growth inhibition of DIPG glioma cells, dose response, cell-based, SU-DIPG-XVII, MIPE5.0, CellTiter-Glo, qHTS (AID 1347060); settings: SU-DIPG-XVII viability, CellTiter-Glo ATP luminescence;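 for AC50: cells exposed to compound for 48 hours before viability readout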
[2] = growth inhibition of DIPG glioma cells, dose response, cell-based, SU-DIPG-XIII, MIPE5.0, CellTiter-Glo, qHTS (AID 1347064; cut-off not given, nearly all actives have AC50 up to about 23 µM;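 for AC50: cells exposed to compound for 48 hours before the viability read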); settings: SU-DIPG-XIII viability, CellTiter-Glo ATP luminescence
[3] = viability loss in pontine glioma line – cell-based, SU-DIPG-XXV, MIPE5.0, CellTiter-Glo, qHTS, dose response (AID 1347065); settings: CellTiter-Glo ATP luminescence;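 note: cells exposed to compound for 48 hours before ATP readout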
[4] = JHH-DIPG-1 glioma cell viability, MIPE5.0 library, CellTiter-Glo luminescence, qHTS (AID 1347067); settings: JHH-DIPG-1 glioma viability, CellTiter-Glo ATP luminescence;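 note: cells exposed to compound for 48 hours before readout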
[5] = SU-DIPG-XXV glioma cell viability, MIPE5.0 library, qHTS (AID 1347068; cut-off not given, nearly all actives have IC50 up to about 30 µM;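 for IC50: cells exposed to compound for 48 hours before viability readout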)

COc1cc2c3c(n(CCCNCCO)c(=O)c2cc1OC)-c1cc2c(cc1C3=O)OCO2
active: AC50 [1] 0.105 µM | AC50 [2] 2.95 µM | AC50 [3] 4.68 µM | AC50 [4] 2.63 µM | IC50 [5] 9.34 µM

COCCOc1cnc2ccn([C@H](C)c3nnc4c(F)cc(-c5cnn(C)c5)cn34)c(=O)c2c1
inactive: outcome [1] | outcome [2] | outcome [3] | outcome [4] | outcome [5]

CNC(=O)Cn1cc(-c2ccc3c(c2)C(F)CC32NC(=O)N(CC(=O)N(Cc3ccc(F)cc3)[C@@H](C)C(F)(F)F)C2=O)cn1 (stereo not given in full)
inactive: outcome [1] | outcome [2] | outcome [3] | outcome [4] | outcome [5]

CC(=O)c1cc2c(o1)C(=O)c1ccccc1C2=O
active: AC50 [1] 3.32 µM | AC50 [2] 0.934 µM | AC50 [3] 2.95 µM | AC50 [4] 1.66 µM | IC50 [5] 2.95 µM

CN1CCN(c2ccc(C(=O)Nc3n[nH]c4ccc(Cc5cc(F)cc(F)c5)cc34)c(NC3CCOCC3)c2)CC1
active: AC50 [1] 2.09 µM | AC50 [2] 4.17 µM | AC50 [3] 2.35 µM | AC50 [4] 3.32 µM | IC50 [5] 5.25 µM

N#Cc1ccnc(N2C(=O)CC[C@H]2C(=O)N(c2cncc(F)c2)C(C(=O)NC2CC(F)(F)C2)c2ccccc2Cl)c1 (stereo not given in full)
inactive: outcome [1] | outcome [2] | outcome [3] | outcome [4] | outcome [5]

C[C@@H]1CCN(C(=O)N2CCCC2)C[C@@H]1N(C)c1ncnc2[nH]ccc12
inactive: outcome [1] | outcome [2] | outcome [3] | outcome [4] | outcome [5]

O=C(O)CNC(=O)c1ncc(-c2cccc(Cl)c2)cc1O
inactive: outcome [1] | outcome [2] | outcome [3] | outcome [4] | outcome [5]

CCN(C(=O)c1ccccc1OC)c1cc2c(cc1N1CCNC[C@H]1C)n(C)c(=O)n2C
inactive: outcome [1] | outcome [2] | outcome [3] | outcome [4] | outcome [5]

C=CC(=O)N1CCC(Oc2cc3c(Nc4ccc(Cl)c(Cl)c4F)ncnc3cc2OC)CC1
active: AC50 [1] 6.61 µM | AC50 [2] 5.25 µM | AC50 [3] 3.32 µM | AC50 [4] 5.25 µM | IC50 [5] 16.6 µM

CC(C)N(CCCNC(=O)Nc1ccc(C(C)(C)C)cc1)C[C@H]1O[C@@H](n2ccc3c(N)ncnc32)[C@H](O)[C@@H]1O
inactive: outcome [1] | outcome [2] | outcome [3] | outcome [4] | outcome [5]

Cc1cccc(Oc2cnc(=O)[nH]c2)c1
inactive: outcome [1] | outcome [2] | outcome [3] | outcome [4] | outcome [5]

O=C(NO)c1ccc(C2=Nc3ccccc3Oc3ccccc32)cc1
active: AC50 [1] 10.5 µM | AC50 [2] 5.25 µM | AC50 [3] 7.42 µM | AC50 [4] 11.8 µM | IC50 [5] 14.8 µM

O=C(/C=C/c1ccc2ccc(C(F)(F)F)cc2n1)c1ccncc1
active: AC50 [1] 4.17 µM | AC50 [2] 1.48 µM | AC50 [3] 2.95 µM | AC50 [4] 2.35 µM | IC50 [5] 7.42 µM

NC(=O)c1ccc2nc(-c3ccc(C4(N)CCC4)cc3)c(-c3ccccc3)n2n1
active: AC50 [1] 13.2 µM | AC50 [2] 6.61 µM | AC50 [3] 7.42 µM | AC50 [4] 7.42 µM
inactive: outcome [5]

COc1cc(F)c(F)c(Nc2ccc(I)cc2F)c1NS(=O)(=O)C1(C[C@H](O)CO)CC1
active: AC50 [1] 0.417 µM | AC50 [2] 0.235 µM | AC50 [3] 0.59 µM | AC50 [4] 0.209 µM | IC50 [5] 2.63 µM

COc1cc2c(NC3CCN(CC4CCCCC4)CC3)nc(N3CCCN(C(C)C)CC3)nc2cc1OCCCN1CCCCC1
active: AC50 [1] 14.8 µM | AC50 [2] 18.6 µM | AC50 [3] 13.2 µM | AC50 [4] 20.9 µM | IC50 [5] 5.25 µM

Cc1[nH]c(/C=C2\C(=O)Nc3ccc(F)cc32)c(C)c1C(=O)NCCN1CCCC1
inactive: outcome [5]
active: AC50 [1] 12.9 µM | AC50 [2] 7.23 µM | AC50 [3] 6.45 µM | AC50 [4] 10.2 µM

O=C(NCC(=O)N1CCCC1)Nc1ccc2cnccc2c1
inactive: outcome [1] | outcome [2] | outcome [3] | outcome [4] | outcome [5]

C[C@@H]1COCCN1c1cc(=O)n2c(n1)N(Cc1cncc(Cl)c1)[C@H](C(F)(F)F)CC2
inactive: outcome [1] | outcome [2] | outcome [3] | outcome [4] | outcome [5]

C=C1C(=O)O[C@H]2C[C@H](C)C(/C=C/C(C)=O)=CC[C@H]12
active: AC50 [1] 4.17 µM | AC50 [2] 2.63 µM | AC50 [3] 4.68 µM | AC50 [4] 3.32 µM | IC50 [5] 7.42 µM

COC(=O)N1CC2(CC2)C[C@H](C(=O)NO)[C@H]1C(=O)N1CCN(c2ccccc2)CC1
inactive: outcome [1] | outcome [2] | outcome [3] | outcome [4] | outcome [5]

COc1cc(C(=O)NC2CCN(C)CC2)c(F)cc1Nc1ncc2c(n1)N(C1CCCC1)CC(F)(F)C(=O)N2C
active: AC50 [1] 0.0934 µM | AC50 [2] 1.86 µM | AC50 [3] 0.118 µM | AC50 [4] 20.9 µM | IC50 [5] 4.17 µM
